Source: PubChem BioAssay (National Center for Advancing Translational Sciences (NCATS))
Compounds with a hit are over-represented: about 21% of the library has one in this group of screens.
Pf growth 96h: P. falciparum growth inhibition at 96 hours | AID 504834 | 6.9% of 320,000 active | P. falciparum luciferase reporter growth, 96 h | Potency, µM (highest dose often 28.7 µM), usual class: inhibitors
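Two-generation exposure (96 h) targets delayed-death phenotype. Reporter parasites carrying integrated firefly luciferase, in red cells at 2% hematocrit and 0.05% parasitemia final, kept at 37 C, 5% CO2; luminescence loss indicates inhibition.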
Shiga inhibitor: blocks Shiga toxin action in Vero cells; Vero cells, Shiga toxin protein synthesis inhibition reporter; inhibition, % at 38.7 µM; 9.2% of 290,000 active; in the data active = inhibition mostly above about 28%, no sharp cut-off; inactive = mostly below about 43%
AMA1 RON2 block: inhibitors of Plasmodium falciparum AMA1-RON2 interaction. 0.2% of 360,000 active. Potency, µM (doses to about 58.2 µM), most hits filed as inhibitors. AlphaScreen AMA1-biotinylated RON2 peptide binding; note: nearly all actives have a fitted effect of over 45% in size
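AMA1 (3D7) with his tag at 25 nM final met compounds first, then biotinylated RON2 peptide at 25 nM; detection used donor plus acceptor beads, 10 µg/mL apiece, read by AlphaScreen after 30 min at room temperature.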
Pf growth 48h: P. falciparum growth inhibition at 48 hours (one generation) | P. falciparum luciferase growth in erythrocytes, 48 h | Potency, µM (highest dose often 28.7 µM), hits mostly inhibitors | AID 504832 | 5.9% of 310,000 active
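Growth was read as firefly luciferase luminescence after a 48 h, 37 C, 5% CO2 exposure of compounds to reporter-bearing P. falciparum cultures (0.1% parasitemia, 2% hematocrit final) in Albumax-supplemented RPMI 1640.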
HCV inh: HCV inhibition | Huh7.5.1 HCVcc-Cre infection, luciferase reporter, 44 h | Potency, µM (top dose mostly 41.8 µM), hits mostly inhibitors | 3.4% of 340,000 active | AID 651820
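Seed cells (1,000/well) for 4 h; treat with compound and infect with HCVcc-Cre, moi about 0.5. Incubate 44 h, then detect luciferase activity.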
CHX counter: counter-screen for Shiga toxin inhibitors: cycloheximide protein synthesis inhibition | cell reporter, cycloheximide protein synthesis inhibition counterscreen | 12% of 300,000 active | max response, % | AID 2314; in the data active = max response mostly above about 13%, no sharp cut-off; inactive = mostly below about 14%; note: read at 38.3 µM for the half of the compounds with a filed dose
Of the large screens only hits and unclear results are named; the others gave an inactive call. Unless noted, calls come from the whole dose curve; as a rule, active = well fitted curve in the direction sought with a large enough effect; inconclusive = small, poorly fitted or top-dose-only effect, or another doubt; inactive = no such curve, though single readings can be large; an effect the other way counts as inactive or inconclusive.

CN1CCN(Cc2nc3ccccc3c(=O)n2Cc2nc(-c3ccccc3F)cs2)CC1	Pf growth 96h inconclusive, Pf growth 48h inconclusive, HCV inh inconclusive
CSc1ccc(CNc2cccc3ccccc23)cc1	HCV inh inconclusive (no result: Pf growth 48h)
CN[C@@H](CCCN=C(N)N)C(=O)N[C@@H](CCCCN)C(=O)N1CCC[C@H]1C(=O)N[C@@H](Cc1c[nH]c2ccccc12)C(=O)N[C@H](C(=O)N[C@H](CC(C)C)C(=O)O)C(C)(C)C	none (no result: Pf growth 96h, AMA1 RON2 block, Pf growth 48h, HCV inh)
CN(C)Cc1csc(Nc2ccc(C(F)(F)F)cn2)n1	none (no result: Pf growth 96h, Shiga inhibitor, Pf growth 48h, HCV inh, CHX counter)
CCCCc1ccc(-c2ccc(Br)cc2)nc1	Pf growth 96h inconclusive, Shiga inhibitor 86, CHX counter 35
O=C(CSc1ccc(-c2cccnc2)nn1)Nc1ccc(Br)cc1	Pf growth 96h inconclusive, HCV inh 13µM
CC(C)c1ccc(O)c(NC(=O)c2cccnc2)c1	Pf growth 96h 10µM (no result: Pf growth 48h)
CC1CN(S(=O)(=O)c2cccc(C(=O)Nc3ccc(S(=O)(=O)Nc4ncccn4)cc3)c2)CC(C)O1 (centres undefined)	Pf growth 48h inconclusive
Cc1ccc(-c2nnn(CC(=O)N(CC3CCCO3)C(C(=O)NC(C)(C)C)c3ccc(F)cc3)n2)o1 (centres undefined)	Pf growth 96h 12µM, Pf growth 48h 10µM
CCCn1nnc(NC(=O)c2cccc(OCc3ccccc3)c2)n1	HCV inh inconclusive (no result: Pf growth 96h)
CCOc1cc(/C=N/NC(=O)C(=O)Nc2cc(Cl)ccc2C)ccc1O	Pf growth 96h inconclusive
O=C(CSc1ccc(-c2cccnc2)nn1)Nc1ccccc1C(F)(F)F	Pf growth 96h 10µM
CN(C(=O)COC(=O)c1cc(-c2ccccc2Cl)nc2ccccc12)C1CCS(=O)(=O)C1 (centres undefined)	none
Cc1cccc2nc(-c3ccco3)c(Nc3ccc4c(c3)OCCO4)n12	Pf growth 96h inconclusive, Pf growth 48h inconclusive
O=C(O)c1cc(C(=O)O)c(-c2ccccc2)c(C(=O)O)c1	Pf growth 96h inconclusive, Pf growth 48h 2.9µM
CCOC(=O)c1c(NC(=O)C2COc3ccccc3O2)sc2c1CCN(Cc1ccccc1)C2 (centres undefined)	Pf growth 96h 2.3µM, Pf growth 48h 4.7µM, HCV inh inconclusive
O=C(Nc1ccccc1O)c1ccc(NC(=O)C2CC2)cc1	Shiga inhibitor 83, Pf growth 48h 2.1µM, CHX counter 39
COc1ccccc1C1C(C(=O)NCc2ccccc2)=C(C)Nc2ncnn21 (centres undefined)	none
Cc1ccc(-n2ncc3c(NNC(=O)c4ccco4)ncnc32)cc1Cl	Pf growth 96h inconclusive, CHX counter 57
COc1ccccc1NC(=O)CSc1ccc(-c2ccccn2)nn1	Pf growth 96h inconclusive, Pf growth 48h inconclusive, HCV inh inconclusive, CHX counter 13
COc1ccc(CNc2cccc(C)n2)c(O)c1	none
COc1cccc(-c2cnc(C(O)c3cccc(F)c3)[nH]2)c1 (centres undefined)	none (no result: Pf growth 96h, Shiga inhibitor, Pf growth 48h, HCV inh, CHX counter)
O=C(O)C(C=C(Cl)Cl)N1CCOCC1 (centres undefined)	none (no result: Pf growth 96h, Shiga inhibitor, Pf growth 48h, CHX counter)
Cc1cccc(Nc2nc(NCc3ccco3)c3ccccc3n2)c1	Pf growth 96h inconclusive, AMA1 RON2 block inconclusive, Pf growth 48h 0.657µM, HCV inh 6.31µM, CHX counter 11.1
CCOc1ccc(S(=O)(=O)c2c(C(=O)c3ccc(C)cc3)cnc3cc4c(cc23)OCCO4)cc1	Pf growth 96h inconclusive, Pf growth 48h inconclusive
Cc1cccc(-c2nc(NCCCN3CCOCC3)c3ccccc3n2)c1	Pf growth 96h 2.94µM, HCV inh inconclusive (no result: Pf growth 48h)
Cc1cc(/C=C(\C#N)C(=O)NCc2ccco2)c(C)n1C1CCCC1	Shiga inhibitor 85, AMA1 RON2 block inconclusive, HCV inh inconclusive, CHX counter 51 (no result: Pf growth 96h)
CCc1ccc(CN(C)C(=O)CCc2nnc(COc3ccccc3)o2)cc1	Pf growth 96h inconclusive, Shiga inhibitor 81, CHX counter 30
O=C(NCCCO)C(=O)Nc1cc2c3c(c1)CCN3C(=O)CC2	none
CC(C)(C)c1ccc(C(=O)N2CCCC2)s1	Shiga inhibitor 51, CHX counter 26
COc1ccc(NC(=O)COc2ccccc2C#N)c(S(=O)(=O)N2CCCCC2)c1	Pf growth 96h inconclusive, HCV inh 10µM (no result: Pf growth 48h)
NS(=O)(=O)c1ccc(N/N=C/C=C/c2ccccc2[N+](=O)[O-])cc1	Shiga inhibitor 80, HCV inh inconclusive, CHX counter 37
Cc1cccc(CC(=O)NCCS(=O)(=O)N2CCN(c3ccccc3)CC2)c1	none (no result: Pf growth 96h, Shiga inhibitor, Pf growth 48h, HCV inh, CHX counter)
O=C1CCN(CCc2ccccc2)CCN1CCSc1ccccc1	CHX counter 22.9
CSc1ccc(CNc2ccc(C)cc2)cc1	Shiga inhibitor 80, CHX counter 36
O=C(CCCc1nc(-c2ccccc2Cl)no1)NC1CCCCC1	HCV inh inconclusive
O=[N+]([O-])c1cccc(Cl)c1NCCNc1ncc(C(F)(F)F)cc1Cl	none
Clc1ccc(CO/N=C(\Cn2ccnc2)c2ccc(Cl)cc2Cl)c(Cl)c1	Pf growth 96h 1.9µM, Pf growth 48h 4.3µM (no result: Shiga inhibitor, AMA1 RON2 block, HCV inh, CHX counter)
O=C(O)/C=C/C(=O)Nc1ccc(-c2ccccc2)cc1	Shiga inhibitor 92, CHX counter 45
COc1c(O)cc2oc(-c3ccc(O)cc3)cc(=O)c2c1O	Shiga inhibitor 51.4, CHX counter 12.9
COc1ccc(NC(=O)CNC(=O)C2CCCCC2)cc1OC	none (no result: Pf growth 96h, Shiga inhibitor, Pf growth 48h, CHX counter)
COCCNC(=O)C1(C)CCN(C(=O)c2oc3ccccc3c2C)C1 (centres undefined)	none (no result: Pf growth 96h, Shiga inhibitor, Pf growth 48h, HCV inh, CHX counter)
CSCC[C@H](NC(=O)[C@H](CO)NC(=O)[C@H](Cc1ccc(O)cc1)NC(=O)[C@@H](N)CO)C(=O)N[C@@H](CCC(=O)O)C(=O)N[C@@H](Cc1cnc[nH]1)C(=O)N[C@@H](Cc1ccccc1)C(=O)N[C@@H](CCCNC(=N)N)C(=O)N[C@@H](Cc1c[nH]c2ccccc12)C(=O)NCC(=O)N[C@@H](CCCCN)C(=O)N1CCC[C@H]1C(=O)N[C@H](C(=O)NCC(=O)N[C@@H](CCCCN)C(=O)N[C@@H](CCCCN)C(=O)N[C@@H](CCCNC(=N)N)C(=O)N[C@@H](CCCNC(=N)N)C(=O)N1CCC[C@H]1C(=O)N[C@H](C(=O)N[C@@H](CCCCN)C(=O)N[C@H](C(=O)N[C@@H](Cc1ccc(O)cc1)C(=O)N1CCC[C@H]1C(=O)N[C@@H](CC(N)=O)C(=O)NCC(=O)N[C@@H](C)C(=O)N[C@@H](CCC(=O)O)C(=O)N[C@@H](CC(=O)O)C(=O)N[C@@H](CCC(=O)O)C(=O)N[C@@H](CO)C(=O)N[C@@H](C)C(=O)N[C@@H](CCC(=O)O)C(=O)N[C@@H](C)C(=O)N[C@@H](Cc1ccccc1)C(=O)N1CCC[C@H]1C(=O)N[C@@H](CC(C)C)C(=O)N[C@@H](CCC(=O)O)C(=O)N[C@@H](Cc1ccccc1)C(=O)O)C(C)C)C(C)C)C(C)C	none (no result: Pf growth 96h, AMA1 RON2 block, Pf growth 48h, HCV inh)
O=C1NC2(Nc3ccccc31)C(=O)Nc1ccccc12 (centres undefined)	Shiga inhibitor 58.9, Pf growth 48h inconclusive, CHX counter 23.6
O=C(CN1CCOCC1)Nc1ccc(NC(=O)c2ccccc2F)cc1	none
C[C@H]1CN([C@@H](C)CO)C(=O)c2cc(Br)cnc2O[C@H]1CN(C)Cc1ccc(Oc2ccccc2)cc1	none (no result: Pf growth 96h, Shiga inhibitor, Pf growth 48h, HCV inh, CHX counter)
CSc1ccc(CN2CCC(n3nccc3NC(=O)C3CCOC3)CC2)cc1 (centres undefined)	none
CCCCn1c(N)c(N(CC)C(=O)C(c2ccccc2)c2ccccc2)c(=O)[nH]c1=O	none
Cc1ccsc1/C=N/NC(=O)c1cccc(S(=O)(=O)Nc2ccccc2Cl)c1	none
O=C(NCc1cn(-c2ccccc2)nc1-c1ccc(F)cc1)c1cccc([N+](=O)[O-])c1	Pf growth 96h inconclusive, HCV inh inconclusive
Nc1nc(NCCO)nc(NC2CCCCC2)c1[N+](=O)[O-]	Pf growth 96h 5.2µM (no result: Pf growth 48h)
O=C(Nc1cccc(C(F)(F)F)c1)c1cccnc1	none (no result: Pf growth 96h)
